PubChem BioAssay
Activity calls are given as the source filed them.

Columns and labels:
[1] = optical density shifts of acrAB sulA E. coli – strain DRC41, OD650, 48 h, E. coli filamentation inducer project, primary screen (AID 1152); conditions: higher = more signal, called active from +8 up or from −8 down;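 note: E. coli MC1000 strain DRC41 lacking acrAB efflux pump and sulA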
[2] = probe aLefty1 binding on compound microarray – biochemical, small-molecule microarray, 635/667 nm fluorescence, primary screen (AID 1153); conditions: higher = more signal;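 note: score merges spot fluorescence with signal-to-noise ratio from the scanned slide images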
[3] = plasmodial surface anion channel blockers, osmotic lysis – cell-based, P. falciparum Indochina, OD700, 1 h, primary screen (AID 1154); conditions: P. falciparum Indochina infected RBC osmotic lysis, higher = more signal, called active from +8 up or from −8 down
[4] = plasmodial surface anion channel blockers, osmotic lysis – cell-based, P. falciparum Indochina, OD700, 2 h, primary screen (AID 1155);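 note: lysis reports solute entry through the parasite surface anion channel PSAC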; conditions: P. falciparum Indochina infected erythrocytes, higher = more signal, called active from +8 up or from −8 down
[5] = changes in parasitized red cell lysis, either direction – P. falciparum Indochina, OD700, 3 h, PSAC antagonist project, primary screen (AID 1156); conditions: P. falciparum-infected erythrocytes, osmotic lysis, higher = more signal, called active from +8 up or from −8 down
[6] = plasmodial surface anion channel blockers, osmotic lysis – cell-based, P. falciparum Indochina, OD700, 18 h, primary screen (AID 1157); conditions: P. falciparum Indochina infected erythrocytes, osmotic lysis OD700, 18 h; higher = more signal, called active from +8 up or from −8 down
[7] = S6 kinase pathway phospho-S6 level changes – cell-based, A549, cytoblot, luminescence, serum-stimulated, primary screen (AID 1158); conditions: 5 h, higher = more signal;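 note: serum-stimulated A549 lung adenocarcinoma cells; signal is phosphorylated S6 detected by cytoblot immunostaining with HRP secondary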
[8] = molecular target: NADPH oxidase 2 (Homo sapiens) (UniProt P04839); assay: compounds shifting NOX2 Amplex Red fluorescence – cell-based, HEK293-NOX2, PMA-stimulated, NOX inhibitor project, primary screen (AID 1159); conditions: 45 min, higher = more signal, called active from +8 up or from −8 down; note: test concentration not given here
Chain of NADPH oxidase 2 (Homo sapiens) (P04839 whole entry, looked up): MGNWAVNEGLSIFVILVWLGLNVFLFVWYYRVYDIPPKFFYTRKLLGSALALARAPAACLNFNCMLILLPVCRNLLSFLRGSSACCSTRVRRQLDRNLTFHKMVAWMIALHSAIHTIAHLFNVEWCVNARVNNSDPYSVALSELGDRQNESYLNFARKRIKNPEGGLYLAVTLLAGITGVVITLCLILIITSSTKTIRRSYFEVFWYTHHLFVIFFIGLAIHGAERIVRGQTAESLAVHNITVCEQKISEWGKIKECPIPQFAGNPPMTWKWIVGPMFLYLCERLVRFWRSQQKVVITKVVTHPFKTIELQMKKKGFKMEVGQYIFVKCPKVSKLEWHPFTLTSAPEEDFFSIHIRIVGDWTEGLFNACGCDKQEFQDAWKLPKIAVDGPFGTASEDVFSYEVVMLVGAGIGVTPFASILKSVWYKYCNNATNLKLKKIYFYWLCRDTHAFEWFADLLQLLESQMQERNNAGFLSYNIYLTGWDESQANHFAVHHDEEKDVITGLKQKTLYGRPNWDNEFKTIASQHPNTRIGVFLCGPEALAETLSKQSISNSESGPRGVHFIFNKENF

[9] = molecular target: NADPH oxidase 4 (Homo sapiens) (UniProt Q9NPH5); assay: compounds shifting NOX4 Amplex Red fluorescence – cell-based, HEK293-NOX4, tetracycline-induced, NOX inhibitor project, primary screen (AID 1160); conditions: HEK293-NOX4, Amplex Red H2O2 fluorescence, 45 min; higher = more signal, called active from +8 up or from −8 down
Chain of NADPH oxidase 4 (Homo sapiens) (Q9NPH5 whole entry, looked up): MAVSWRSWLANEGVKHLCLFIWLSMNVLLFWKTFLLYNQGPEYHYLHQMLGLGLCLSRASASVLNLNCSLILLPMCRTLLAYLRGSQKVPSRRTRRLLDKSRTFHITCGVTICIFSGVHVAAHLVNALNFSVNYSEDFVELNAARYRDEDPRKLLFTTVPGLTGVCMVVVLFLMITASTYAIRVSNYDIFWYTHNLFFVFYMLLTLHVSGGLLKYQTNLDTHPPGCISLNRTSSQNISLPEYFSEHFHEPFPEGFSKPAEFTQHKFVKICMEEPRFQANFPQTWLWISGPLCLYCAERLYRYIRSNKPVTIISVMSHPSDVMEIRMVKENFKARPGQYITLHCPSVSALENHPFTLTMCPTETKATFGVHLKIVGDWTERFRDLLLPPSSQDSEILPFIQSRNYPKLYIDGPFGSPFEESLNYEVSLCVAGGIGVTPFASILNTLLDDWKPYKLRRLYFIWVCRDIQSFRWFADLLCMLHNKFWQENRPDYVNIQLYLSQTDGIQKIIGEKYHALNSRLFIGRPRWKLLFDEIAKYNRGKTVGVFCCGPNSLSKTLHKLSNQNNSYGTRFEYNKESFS

[10] = molecular target: NADPH oxidase 5 (Homo sapiens) (UniProt Q96PH1); assay: compounds shifting NOX5 Amplex Red fluorescence – cell-based, HEK293-NOX5, NOX inhibitor project, primary screen (AID 1161); conditions: HEK293-NOX5, ionomycin, 45 min, higher = more signal
Chain of NADPH oxidase 5 (Homo sapiens) (Q96PH1 whole entry, looked up): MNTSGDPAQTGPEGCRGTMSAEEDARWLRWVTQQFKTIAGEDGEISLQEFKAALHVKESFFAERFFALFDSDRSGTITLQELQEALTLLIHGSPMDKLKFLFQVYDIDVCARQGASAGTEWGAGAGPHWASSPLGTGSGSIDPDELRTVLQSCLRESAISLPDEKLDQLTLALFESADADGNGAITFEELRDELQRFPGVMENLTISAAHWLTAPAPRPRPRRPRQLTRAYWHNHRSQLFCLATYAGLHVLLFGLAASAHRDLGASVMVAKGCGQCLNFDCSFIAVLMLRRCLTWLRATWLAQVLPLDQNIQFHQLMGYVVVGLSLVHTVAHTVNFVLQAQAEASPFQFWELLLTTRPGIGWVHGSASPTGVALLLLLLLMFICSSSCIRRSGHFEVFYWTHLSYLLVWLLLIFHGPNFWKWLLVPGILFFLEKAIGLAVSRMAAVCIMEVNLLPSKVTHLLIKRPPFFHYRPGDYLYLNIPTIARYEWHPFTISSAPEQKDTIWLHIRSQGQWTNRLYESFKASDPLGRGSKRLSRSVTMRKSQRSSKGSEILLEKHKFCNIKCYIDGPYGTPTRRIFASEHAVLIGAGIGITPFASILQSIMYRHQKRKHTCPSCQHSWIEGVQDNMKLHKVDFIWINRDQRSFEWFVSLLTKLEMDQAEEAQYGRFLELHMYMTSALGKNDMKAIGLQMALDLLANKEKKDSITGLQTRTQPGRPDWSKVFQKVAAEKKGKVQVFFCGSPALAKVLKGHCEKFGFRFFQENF

[11] = compound effects on lung adenocarcinoma cell viability – A549, calcein-AM fluorescence, 48 h, basal, profiling panel (AID 1162); conditions: higher = more signal; note: test concentration not given here
[12] = compound effects on differentiated 3T3-L1 adipocyte viability – cell-based, 3T3-L1 adipocytes, calcein-AM fluorescence, 48 h, basal, profiling panel (AID 1163); conditions: 3T3-L1 adipocytes viability, higher = more signal; note: test concentration not given here
[13] = compound effects on hepatocellular carcinoma cell viability – HepG2, calcein-AM fluorescence, 48 h, basal, profiling panel (AID 1164); conditions: higher = more signal; note: test concentration not given here
[14] = compound effects on multiple myeloma cell viability – MM1S, calcein-AM fluorescence, 48 h, basal, profiling panel (AID 1165); conditions: higher = more signal; note: test concentration not given here
[15] = calcein-AM signal in unstimulated myeloma cells – cell-based, calcein-AM fluorescence, 48 h, PK04 Diversity Set, profiling panel (AID 1166); conditions: RPMI8226 myeloma viability, higher = more signal;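 note: cells grown under basal conditions without added stimulus; test concentration not given here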
[16] = JC-1 mitochondrial signal, unstimulated HepG2 cells – cell-based, JC-1 fluorescence, 24 h, 100 nL compound, profiling panel (AID 1167); conditions: HepG2 mitochondrial potential, higher = more signal; note: test concentration not given here
[17] = JC-1 mitochondrial signal, unstimulated adipocytes – cell-based, JC-1 fluorescence, 3T3-L1 adipocytes, 24 h, 100 nL compound, profiling panel (AID 1168); conditions: JC-1 mitochondrial fluorescence, higher = more signal, called active from +8 up or from −8 down; note: test concentration not given here
[18] = JC-1 mitochondrial signal, unstimulated myeloma cells – cell-based, JC-1 fluorescence, RPMI8226, 24 h, 100 nL compound, profiling panel (AID 1169); conditions: JC-1 mitochondrial potential fluorescence, higher = more signal; note: test concentration not given here
[19] = JC-1 mitochondrial signal, unstimulated MM1S myeloma – cell-based, JC-1 fluorescence, 24 h, 100 nL compound, profiling panel (AID 1170); conditions: MM1S mitochondrial potential, higher = more signal; note: test concentration not given here
[20] = resazurin metabolic signal in A549 cells – cell-based, resazurin fluorescence, 24 h, PK04 Diversity Set, profiling panel (AID 1171); conditions: A549 viability, higher = more signal, called active from +8 up or from −8 down; note: test concentration not given here

Row | SMILES | z-score [1] | composite z-score [2] | z-score [3] | z-score [4] | z-score [5] | z-score [6] | z-score [7] | z-score [8] | z-score [9] | z-score [10] | z-score [11] | z-score [12] | z-score [13] | z-score [14] | z-score [15] | z-score [16] | z-score [17] | z-score [18] | z-score [19] | z-score [20]
1 | O=C1c2ccccc2C(=O)C2CC([C@H]3Oc4ccccc4S(=O)(=O)N4CCC[C@@H]34)=CCC12 (stereo not given in full) | 1.03 (inactive) | -0.196 | 8 (inactive) | 1.12 (inactive) | -0.0247 (inactive) | 0.696 (inactive) | 0.127 | 0.5 (inactive) | -3.1 (inactive) | -0.779 | 0.242 | 0.703 | 1.13 | -2.53 | -0.0759 | 0.786 | 0.0775 (inactive) | -0.667 | -0.852 | 0.178 (inactive)
2 | [N-]=[N+]=NCc1ccccc1[C@H]1OC(c2ccc(OCCCO)cc2)=N[C@@]1(Cc1ccccc1)C(N)=O | 0.0183 (inactive) | 0.174 | 25.2 (active) | 15.2 (active) | 1.79 (inactive) | 2.75 (inactive) | 0.534 | -0.17 (inactive) | 1.21 (inactive) | 1.2 | 0.267 | 0.514 | 1.63 | -0.0987 | 0.317 | 1.19 | 0.593 (inactive) | -0.418 | -1.01 | 1.16 (inactive)
3 | C[C@@H]1ON(c2ccccc2)[C@H](c2ccccc2)[C@H]1C(=O)N1C(=O)OC[C@H]1Cc1ccccc1 | 0.848 (inactive) | -0.294 | 1.66 (inactive) | 0.282 (inactive) | -0.13 (inactive) | 0.379 (inactive) | 0.389 | 0.0547 (inactive) | -0.104 (inactive) | -1.37 | -0.245 | 0.701 | -0.0596 | -1.4 | -0.0681 | 1.38 | 0.00493 (inactive) | -0.137 | -0.645 | 1.38 (inactive)
4 | COCCOC(=O)N1C(=O)[C@@]2(c3cc(C#CCC(C(=O)OC)C(=O)OC)ccc31)[C@H](c1ccc(OCCO)cc1)N1[C@H](c3ccccc3)[C@H](c3ccccc3)OC(=O)[C@H]1[C@@H]2C(N)=O | -0.361 (inactive) | -0.147 | 5.25 (inactive) | 1.58 (inactive) | 0.478 (inactive) | 0.59 (inactive) | 0.702 | 2.17 (inactive) | 0.988 (inactive) | 0.717 | 0.462 | 0.433 | 0.322 | -2.51 | -2.67 | -0.0777 | 1.3 (inactive) | -0.72 | -0.0535 | 1.18 (inactive)
5 | C=C[C@@H](O)[C@H]1CC(c2ccccc2)=NO1 | 1.07 (inactive) | 0.0557 | 16 (active) | 1.82 (inactive) | -0.112 (inactive) | 0.477 (inactive) | -0.194 | -0.671 (inactive) | -0.0807 (inactive) | 0.344 | 0.721 | -3.92 | -0.34 | 0.626 | 0.353 | 0.0313 | -0.809 (inactive) | 0.434 | -0.819 | 0.558 (inactive)
6 | COc1ccccc1CN1C(=O)c2ccccc2[C@](Cc2ccccc2I)(C(=O)NCCN2CCOCC2)[C@@H]1c1ccc(CO)cc1 | 0.117 (inactive) | -0.181 | 9.62 (active) | 0.349 (inactive) | -0.113 (inactive) | -0.385 (inactive) | 1.39 | -1.81 (inactive) | 0.454 (inactive) | -0.824 | 0.0739 | 0.937 | 1.26 | -1.17 | -2.74 | 2.25 | 0.833 (inactive) | -0.673 | -0.454 | -1.83 (inactive)
7 | COc1ccccc1CN1C(=O)c2ccccc2[C@@]2(Cc3ccccc3N(C3CC3)C2=O)[C@@H]1c1ccc(CO)cc1 | -0.685 (inactive) | -0.235 | 0.162 (inactive) | -0.0183 (inactive) | -0.108 (inactive) | 0.23 (inactive) | -0.243 | -0.161 (inactive) | 0.394 (inactive) | 1.04 | 0.0264 | 0.358 | 0.43 | -1.6 | -0.96 | -0.774 | -0.607 (inactive) | 0.213 | 0.361 | 0.375 (inactive)
